Compounds with a hit are over-represented: about 21% of the library has one in this group of screens.
Pf growth 48h – P. falciparum growth inhibition at 48 hours (one generation) | 310,000 tested, 5.9% active | P. falciparum luciferase growth in erythrocytes, 48 h | Potency, µM (doses to about 28.7 µM), inactives show top-dose activity change, negative = inhibition, hits mostly inhibitors | AID 504832; note: potency is the fitted concentration of half-maximal effect; % is set by controls: 0 for no effect and ±100 for the full control effect
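Compounds are pin-transferred into medium, infected erythrocytes (2% hematocrit, 0.1% parasitemia final) are added, and plates sit one parasite generation at 37 C in 5% CO2. Detection reagent is then added and luminescence measured.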
Pf growth 96h – P. falciparum growth inhibition at 96 hour, primary screen for plastid delayed-death inhibitors; P. falciparum luciferase reporter growth, 96 h; Potency, µM (highest dose often 28.7 µM), without a hit: top-dose activity change, negative = inhibition, usual class: inhibitors; 320,000 tested, 6.9% active; note: potency is the fitted concentration of half-maximal effect; % is set by controls: 0 for no effect and ±100 for the full control effect
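Two-generation exposure (96 h) targets delayed-death phenotype. Reporter parasites carrying integrated firefly luciferase, in red cells at 2% hematocrit and 0.05% parasitemia final, kept at 37 C, 5% CO2; luminescence loss indicates inhibition.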
Shiga inhibitor – inhibitors of Shiga toxin in Vero cells | Vero cells, Shiga toxin protein synthesis inhibition reporter | inhibition, % at 38.7 µM | 290,000 tested, 9.2% active; in the data active = inhibition mostly above about 28%, no sharp cut-off; inactive = mostly below about 43%; note: 0% is about no effect
Cycloheximide cs – counter-screen hit for Shiga toxin inhibitors, cycloheximide | AID 2314 | max response, % | cell reporter, cycloheximide protein synthesis inhibition counterscreen | 300,000 tested, 12% active; in the data active = max response mostly above about 13%, no sharp cut-off; inactive = mostly below about 14%; note: read at 38.3 µM for the half of the compounds with a filed dose; 0% is about no effect
The depositor's hits bear a star; u = inconclusive; x = no result given; [ ] = dose if it differs, or a comment. Unless noted, calls come from the whole dose curve; as a rule, active = well fitted inhibition curve with a large enough effect; inconclusive = small, poorly fitted or top-dose-only effect, or another doubt; inactive = no such curve, though single readings can be large or run the other way.

SMILES	Pf growth 48h	Pf growth 96h	Shiga inhibitor	Cycloheximide cs
CC(C)CCn1c(Sc2nc3ccccc3o2)nc2c1c(=O)[nH]c(=O)n2C	u	-29%	69*	73*
COc1cccc(CC(NC(C)=O)C(=O)NC2CCN(c3c(Cc4ccccc4)c(C)nc4ncnn34)CC2)c1 (stereo not given)	3.7µM*	10µM*	9	1
CCn1c(CNC(=O)c2ccccc2OC)nnc1SCC(=O)c1ccc(F)cc1	-17%	49%	5	-3
O=S(=O)(NC12CC3CC(CC(C3)C1)C2)c1ccc(F)cc1	1%	x	-15	-3
O=c1[nH]c(-c2ccccn2)cc2ccccc12	93%	14%	52*	36*
COc1ccc(NC(=O)c2ccccc2SC)cc1	48%	-21%	67*	54*
CCOC(=O)c1c(C)nc(C(Cl)(Cl)Cl)nc1N	13µM*	140%	56*	18*
CCn1nc(C)c(CN2CCC(C(=O)Nc3cccc(-c4cccc(F)c4)c3)CC2)c1C	10µM*	4%	-4	-5
COC(=O)c1cc(C(C)=O)c(C)[nH]c1=O	-3%	5.2µM*	-10	-5
N#Cc1ccc(C23CC4(C2)[C@H](CN(P(=O)(c2ccccc2)c2ccccc2)[C@@H]4c2ccccc2)C3c2ccc(Cl)nc2)cc1 (stereo not given in full)	4.7µM*	4.1µM*	12	1
O=C(Cc1c(F)c(F)c(F)c(F)c1F)Nc1nc(-c2ccccc2)cs1	-11%	-6%	17	-4
c1ccc(-c2ccc(-c3nccc4ccccc34)[nH]2)cc1	81%	484%	14	29*
O=C(COc1ccc(Cl)cc1Cl)NC1CCSC1=O (stereo not given)	67%	x	131*	40*
CCOc1ccc(/C=N/NC(=O)c2[nH]ncc2Br)c(O)c1	u	-5%	49*	35*
Cc1ccc(-c2nc(CS(=O)CC(=O)NCCCN3CC(C)CC(C)C3)c(C)o2)cc1 (stereo not given)	x	u	-15	-6
Brc1ccc(-c2csc(N3CCCCCC3)n2)cc1	45%	-14%	4	8.6*
COc1ccc(S(=O)(=O)N2CCCCCC2)cc1	-8%	x	-5	1
Cc1cc(C)cc(N(C(=O)CNC(=O)c2ccco2)C(C(=O)NC2CCCCC2)c2ccncc2)c1 (stereo not given)	u	0%	-4	-9
Cc1cccc(-c2noc(CN(C)C(=O)c3ccc4c(c3)OCO4)n2)c1	14%	-19%	-6	1
COc1ccc(-c2nc(Cn3c(SCc4ccc(F)cc4)nc4ccncc43)c(C)o2)cc1OC	x	u	-14	-4
Cc1nc2cc(-c3cccc(F)c3)nn2c(C)c1CCC(=O)NC(C)CCc1ccco1 (stereo not given)	x	10µM*	-8	-4
CCOC(=O)C1CCN(S(=O)(=O)c2nc3nc(C)cc(C)n3n2)CC1	2%	10µM*	-19	0
CCc1nc(SCc2cccnc2)[nH]c(=O)c1C	23%	6%	-6	-2
Cc1ccccc1C=O	6%	-28%	x	x
CCOC(=O)c1c(C)nc(C)c(C(=O)OCC)c1-c1ccco1	15%	-1%	8	-2
SMILES	Pf growth 48h	Pf growth 96h	Shiga inhibitor	Cycloheximide cs
COCCNC(=O)C(c1ccc(Cl)cc1)N(Cc1ccco1)C(=O)CCC(=O)Nc1ccccn1 (stereo not given)	0%	13µM*	-11	-3
CN(c1ccccc1)S(=O)(=O)c1ccc(C(=O)N2CCCC(C(F)(F)F)C2)cc1 (stereo not given)	-13%	-14%	19	5
CCSc1ccccc1C(=O)Nc1ccc(S(=O)(=O)NC(C)=O)cc1	11%	5%	-6	-1
C=CCn1c(NCc2ccc(OC)cc2)nc2ccccc21	15%	u	40*	18*
COc1cc(NC(=O)Cc2ccc(F)cc2)cc(OC)c1OC	-1%	13%	19	5
COc1cccc(NC(=O)CSc2ccc3nnc(-c4ccccn4)n3n2)c1	37%	59%	5	-2
Cc1ccc(NC(=O)COC(=O)C2=COCCO2)cc1	33%	u	48	20*
CCn1ncc(Cl)c1C(=O)Nc1ccc2c(c1)CCC2	33%	0%	134*	37*
N/C(=N\OC(=O)COc1ccc([N+](=O)[O-])cc1)c1cccnc1	1%	-29%	15	-2
O=C(Nc1ccccc1Cl)c1ccc2nc(N3CCOCC3)sc2c1	26%	u	19	11*
CC(C)Nc1nnc(SCC(=O)N2CCN(C(=O)c3ccco3)CC2)s1	-5%	-17%	x	x
COc1ccc(OCC(=O)O/N=C(\N)Cc2cccs2)cc1	28%	-14%	64*	22*
CO[C@H]1/C=C/O[C@@]2(C)Oc3c(C)c(O)c4c(O)c(c5c(c4c3C2=O)NC2(CCN(CC(C)C)CC2)N=5)=NC(=O)/C(C)=C\C=C\[C@H](C)[C@H](O)[C@@H](C)[C@@H](O)[C@@H](C)[C@H](OC(C)=O)[C@@H]1C	8.5µM*	5.4µM*	x	x
COCCNC(=O)C(c1ccc(F)cc1)N(C(=O)CCC(=O)Nc1ccccn1)c1ccc(C)cc1 (stereo not given)	-8%	1.3µM*	3	-1
COC(=O)Nc1ccc(S(=O)(=O)NNC(=O)c2c(O)c3ccccc3n(C)c2=O)cc1	34%	11%	-5	-4
CCOC(=O)c1cccc(NC(=O)c2ccccc2C)c1	3%	92%	6	18
C/C=C(\C)C(=O)N1CCC(C(=O)c2ccccc2)CC1	-9%[0.00184 µM]	20%	-4	-4
Cc1ccccc1OCC(=O)N=Nc1c(O)n(C)c2ccccc12	18%	46%	24	10
CCOc1ccc(CCNC(=O)c2ccc(CNS(=O)(=O)c3ccccc3)cc2)cc1OCC	u	8.3µM*	15	-1
Cc1ncoc1C(=O)Nc1cccc(Cl)c1	58%	50%	100*	63*
COC(=O)c1cc(NC(=O)c2cc(-c3ccc(Cl)cc3)oc2C(F)(F)F)ccc1N1CCOCC1	12µM*	u	3	1
CCc1ccccc1NC(=S)NC1CC2CCC(C1)N2Cc1ccco1 (stereo not given)	-3%	u	3	6
COc1cc(CCC(=O)Nc2ccc(C)c(S(=O)(=O)N3CCCCCC3)c2)cc(OC)c1OC	12µM*	10µM*	x	x
O=[N+]([O-])c1ccc(-c2cn(-c3ccccc3)c(=S)[nH]2)cc1	20%	0%	22	-1
COc1ccc(C(=O)NCc2cnn(C)c2C)cc1OC1CCN(C(C)C)CC1	15%	u	-10	-2
SMILES	Pf growth 48h	Pf growth 96h	Shiga inhibitor	Cycloheximide cs
O=C1CC(/C=C/c2ccccn2)=Nc2ccccc2N1	u	0%	57*	22*
C/C(=N\OC(=O)Nc1ccccc1)c1cnn(-c2cc(C(F)(F)F)cc(C)n2)c1C	-16%	25%	6	-5
Cc1sc(NC(=O)Cc2ccc3c(c2)OCO3)nc1-c1ccc2c(c1)CCN2C(=O)c1ccc(F)cc1	9.3µM*	5%	-8	-5
N/C(=N\OC(=O)c1cccc([N+](=O)[O-])c1)c1ccccn1	365%	u	114*	37*
Cc1cc(Cl)ccc1C(=O)C1CCCN(C(=O)CN2CCOC2=O)C1 (stereo not given)	5%	16%	-3	-2
COc1ccccc1N(C)S(=O)(=O)c1ccc(C(=O)OCC(N)=O)cc1	-19%	-30%[5.75 µM]	-9	1
CC(O/N=C/c1ccc(OC(F)F)cc1)C(=O)Nc1cccc(S(=O)(=O)N2CCOCC2)c1 (stereo not given)	-10%	u	-9	-1
CCOc1ccc(NC(=S)N(CC)Cc2ccccc2)cc1	13%	25%	34	32*
C/C(=N\Nc1ccc(C)c(Cl)c1)c1cccnc1	u	-4%	89*	41*
C/C(=N\NC(=O)c1nnn(-c2nonc2N)c1-c1ccc2c(c1)OCO2)c1cccs1	u	12µM*	14	11
C[C@H]1CCC(=O)N(CCSc2ccc(Br)cc2)CC1	44%	56%	x	x

Screening data: PubChem BioAssay, National Center for Advancing Translational Sciences (NCATS)
